In the library only some 0.74% were active in any assay of this set; here they are far more common.
GRP78 ERSR act – ER stress response induction in glioma; U87-MG GRP78 promoter luciferase reporter, 16 h; Potency, µM, inactives show top-dose activation, most hits filed as activators; hit rate 0.02% among 420,000; AID 602332; note: potency is the fitted concentration of half-maximal effect; series mostly up to about 76 µM; % of control where 0% means no effect; nearly all actives have a fitted effect of over 35% in size
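Stably transfected U87-MG glioma cells carrying a GRP78-based luciferase sensor; 16 h compound incubation. Luminescence end-point read 10 min after Bright-Glo addition at room temperature.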
Akt phos inh – inhibitors of Akt phosphorylation. Neuro2A IGF-stimulated pAkt S473 HTRF, 20 min; active compounds read low. activity change, % for hits at 50 µM. hit rate 0.32% among 360,000; in the data active = activity change below about -80%; inconclusive = mostly about -51% to -80%; note: % is set by controls: 0 for no effect and ±100 for the full control effect
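Neuro2A cells in DMEM with 0.5% FBS, overnight at 37 deg C, given compound at single 50 µM final, then IGF (6 nM final) for 20 min at 37 deg C. Lysed; phospho-Akt Ser473 by HTRF after 24 h, 665/615 ratio.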
LDHA block – blocks human lactate dehydrogenase A | P00338 | purified LDHA, NADH/diaphorase-resazurin fluorescence; active compounds read low | activity change, % (values are at about 110 or 230 µM) | hit rate 0.15% among 480,000 | AID 1347041; in the data active = activity change below about -30%; inconclusive = mostly about -25% to -30%;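 note: plate controls were DMSO wells for no effect and wells without enzyme for full effect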
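Remaining NADH was detected by diaphorase (0.133 mg/mL) converting 37 µM resazurin to fluorescent resorufin, read at 0 and 20 minutes. The preceding 5-minute room-temperature reaction used 2 nM LDHA, 0.2 mM sodium pyruvate and 0.06 mM NADH at pH 7.4.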
Vif-A3G inh – inhibitors of Vif-APOBEC3G interaction | Q9HC16 | HeLa A3G-eYFP + Vif (tagged APOBEC3G with the HIV-1 protein that degrades it), YFP fluorescence, overnight | Potency, µM (titrated, usually from 46.1 µM), for the others: at the highest dose activity, negative = active, usual class: inhibitors | hit rate 0.076% among 410,000; note: potency is the fitted concentration of half-maximal effect; % is set by controls: 0 for no effect and ±100 for the full control effect; nearly all actives have a fitted effect of over 60% in size
Target sequence (Q9HC16 whole entry, looked up): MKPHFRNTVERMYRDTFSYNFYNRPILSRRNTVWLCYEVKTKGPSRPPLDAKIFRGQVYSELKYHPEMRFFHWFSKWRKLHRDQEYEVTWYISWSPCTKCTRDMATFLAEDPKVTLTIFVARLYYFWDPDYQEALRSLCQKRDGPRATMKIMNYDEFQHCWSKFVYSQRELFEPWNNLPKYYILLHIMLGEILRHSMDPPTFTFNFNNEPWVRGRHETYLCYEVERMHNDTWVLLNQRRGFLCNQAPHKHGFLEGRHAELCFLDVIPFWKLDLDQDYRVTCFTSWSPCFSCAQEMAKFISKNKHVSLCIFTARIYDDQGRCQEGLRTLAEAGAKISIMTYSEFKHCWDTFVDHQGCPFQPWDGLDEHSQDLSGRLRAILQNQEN
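Read-out is eYFP fluorescence (Ex 488/Em 500-530) from Vif-expressing HeLa A3G-eYFP cells; more signal means A3G escaped Vif-mediated degradation. Cells plated overnight, compound pinned in, incubated overnight at 37 deg C.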
PINK1 modulator – modulators of PINK1 expression. PINK1 immunofluorescence, high-content cytometry, 24 h. Potency, µM (titrated, usually from 76.6 µM), for the others: at the highest dose activation (PINK1 increase), actives largely listed as activators. hit rate 0.2% among 410,000. AID 624263; active = well fitted activation curve with a large enough effect; inconclusive = small, poorly fitted or top-dose-only effect; cell line not stated here; note: potency is the fitted concentration of half-maximal effect; % of control where 0% means no effect; nearly all actives have a fitted effect of over 65% in size
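Decision-based qHTS: stable cells, 24 h exposure to five compound concentrations, CCCP as control. Fixed cells stained for PINK1 plus nuclear, mitochondrial and cell markers, cytometer read.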
Vif-A3F inh – inhibitors of Vif-A3F interaction | HeLa A3F-eYFP + Vif (tagged APOBEC3F with the HIV-1 protein that degrades it), YFP fluorescence increase | Potency, µM (highest dose often 46.1 µM), without a hit: top-dose activity, negative = active | hit rate 0.2% among 390,000; note: potency is the fitted concentration of half-maximal effect; % of control where 0% means no effect; nearly all actives have a fitted effect of over 65% in size
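HeLa cells stably expressing A3F-eYFP plus Vif, plated and incubated overnight at 37 deg C, then exposed to compounds overnight at 37 deg C. Blocked degradation read as raised yellow fluorescence (Ex 488/Em 500-530).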
* marks the source's active call; other numbers are inactive results; i = inactive; ? = inconclusive; . = no result given; ! = not active in a repeat; [ ] = another dose, or the depositor's remark. Unless noted, calls come from the whole dose curve; as a rule, active = well fitted curve in the direction sought with a large enough effect; inconclusive = small, poorly fitted or top-dose-only effect, or another doubt; inactive = no such curve, though single readings can be large; an effect the other way counts as inactive or inconclusive.

SMILES	GRP78 ERSR act	Akt phos inh	LDHA block	Vif-A3G inh	PINK1 modulator	Vif-A3F inh
CCN1CCN(Cc2cc(Br)ccc2O)CC1	-5%	i	-5	3%	-2%	1%
O=C1NC(=O)N(c2ccc(Cl)cc2)C(=O)/C1=C\c1ccc(Sc2nc3ccccc3[nH]2)o1	4%	i	-76*	-27%	2%	?
O=C(NC1CCSC1=O)c1cccs1 (stereo unspecified)	.	.	1	.	.	.
Cc1ccc2c(CCN)c(C)[nH]c2c1C	.	.	1	.	.	.
Nc1ccccc1	-2%	.	.	.	.	.
C/C=C(/C)C(=O)O[C@H]1C(C)=C2[C@H]([C@@H]1OC(=O)CCCCCCC)[C@@](C)(OC(C)=O)C[C@H](OC(=O)CCC)[C@@]1(O)[C@H]2OC(=O)[C@@]1(C)O	0.016µM*!	.	.	.	.	.
COc1ccc(/C=N\NC(=O)c2cccc(F)c2)cc1COc1ccccc1	-1%	i	2	?	0%	-17%
O=C(O)c1ccc(-[n+]2c(-c3ccccc3)cc(-c3ccccc3)cc2-c2ccccc2)cc1	4%	i	-11	1%	0%	0%
O=C1NC(=O)N(Cc2ccc(F)cc2)C(=O)/C1=C\c1ccoc1	-6%	i	-22	2%	16%	25µM*
OCCSCCSCCO	.	.	-2	.	.	.
Cc1ccccc1-[n+]1c(-c2ccccc2)cc(-c2ccccc2)cc1-c1ccccc1	-6%	i	-4	-3%	10µM*	-2%
CC(C)c1ccc(C(c2c(O)c3ccccc3oc2=O)c2c(O)c3ccccc3oc2=O)cc1	-2%	i	-6	-21%	?	?
COC(=O)c1ccc(CBr)cc1	.	.	-2	.	.	.
CC(OC(=O)c1cn(C)c2ccccc12)C(=O)Nc1ccc(C(N)=O)cc1 (stereo unspecified)	.	.	-1	.	.	.
Cc1[nH]nc2c1C(c1ccc(-c3ccc(Cl)cc3)o1)SCC(=O)N2 (stereo unspecified)	.	.	22	.	.	.
COc1ccccc1N1C(=O)NC(=O)/C(=C/c2ccc3c(c2)Cc2ccccc2-3)C1=O	4%	i	-33*	-15%	-1%	1%
Cn1c(O)c(/C=N/NC(=O)c2ccncc2)c(=O)n(C)c1=S	-7%	i	2	-18%	1%	-9%
COc1c(/C=C(\C)[N+](=O)[O-])cc2c(c1OC)OCO2	.	.	-1	.	.	.
CC(=NCCCN1CCCCC1)c1c(O)n(Cc2ccccc2)c(=O)[nH]c1=O	1%	-116%*	1	0%	-1%	-3%
O=c1c2ccccc2[se]n1-c1ccccc1	-3%	i	-108*	-4%	0%	?
COCCCn1c(=O)/c(=C\c2ccccc2OC(F)F)s/c1=C(/C#N)C(=O)NCCOC	-7%	i	-4	-8%	?	25µM*
Cc1nn(-c2ccccc2)c2c1C(c1ccc(F)cc1F)C(C#N)=C(N)O2 (stereo unspecified)	-2%	i	1	0%	11µM*	0%
COc1cc(/C=C2\C(=O)NC(=O)N(c3ccccc3)C2=O)cc(OC)c1O	-5%	i	53	1%	-5%[38.3 µM]	-17%
Oc1ccccc1-[n+]1c(-c2ccccc2)cc(-c2ccccc2)cc1-c1ccccc1	-1%	i	-2	-2%	.	0%
Cc1ccccc1-n1c(/C=C/c2ccc(N(C)C)cc2)nc2ccccc2c1=O	-2%	.	2	3.2µM*	3%	?
SMILES	GRP78 ERSR act	Akt phos inh	LDHA block	Vif-A3G inh	PINK1 modulator	Vif-A3F inh
OCC1CN2CCC1CC2 (stereo unspecified)	.	.	2	.	.	.
Cc1cc(=O)oc2cc(OCC(=O)N3CCN(CCO)CC3)c(Cl)cc12	.	.	1	.	.	.
CN1CCN(c2ccc(/C=C3\C(=O)NC(=S)N(c4cccc(Br)c4)C3=O)o2)CC1	-3%	i	-1	22µM*	6%	25µM*
N#C/C(=C\c1ccc(O)c(O)c1)C(=O)NCCCNC(=O)/C(C#N)=C/c1ccc(O)c(O)c1	37µM*	.	.	.	.	.
COCCCn1c(=O)/c(=C/c2ccccc2OC(F)F)s/c1=C(\C#N)C(=O)NCCOC	-1%	i	-9	-8%	?	?
CCCCCn1c(NC(=O)c2ccco2)c(C(=O)OCC)c2nc3ccccc3nc21	-13%	i	39	11µM*	6%	?
N#Cc1ccc(NC(=O)COC(=O)c2nc(-c3ccccc3)n(-c3ccccc3)n2)cc1Cl	.	.	7	.	.	.
CCn1c(O)c(/C=N/NC(=O)c2ccncc2)c(=O)n(CC)c1=S	-4%	i	2	?	1%	7.9µM*
O=C1NC(=O)C(=Cc2cccc(OCCOc3ccccc3)c2)C(=O)N1	-6%	i	-31*	-7%	0%	-19%
Oc1cccc(/C=N/NP(=S)(c2ccccc2)c2ccccc2)c1	2%	-117%*	-6	-2%	1%	-2%
Cc1ccc(NC(=O)c2cn(Cc3ccccc3)nn2)c(C)c1	.	.	3	.	.	.
CC1CC(=O)C2CCCCC2N1 (stereo unspecified)	.	.	-5	.	.	.
CCc1ccc(CN2CCN(Cc3cc(Br)ccc3O)CC2)cc1	-4%	i	-18	1%	40µM*	-1%
[Hg+][c]1ccccc1	-12%	.	-62*	-14%	-1%	.
O=c1[nH]c(=S)n(Cc2ccco2)c(O)c1C=NCc1cccs1	-5%	i	-1	-1%	-1%	-8%
N#CC(C#N)=NNc1ccc(S(N)(=O)=O)cc1	-4%	i	-45*	6%	0%	-5%
CSc1ccc(CN2CCN(Cc3ccccc3Cl)CC2)cc1	-5%	i	-31*	-2%	13%	2%
Nc1cccc2ccccc12	.	.	58	.	.	.
CC(=NCCC1=CCCCC1)c1c(O)[nH]c(=O)[nH]c1=O	2%	-121%*	-4	3%	-2%	6%
Cc1ccc(/C=C/c2nc3ccccc3c(=O)n2-c2ccccc2)s1	.	.	12	.	.	.
COc1ccc(-n2c(/C=C/c3ccco3)nc3ccccc3c2=O)cc1	.	.	1	.	.	.
Nc1ccc2c3c(cccc13)-c1ccccc1-2	4%	i	15	?	11µM*	?
CN(C)c1ccc(/C=C/C=C2/C(=O)NC(=O)N(c3ccccc3)C2=O)cc1	?	i	0	?	19%	7.9µM*
O=c1oc2ccccc2c(O)c1C(c1ccc([N+](=O)[O-])cc1)c1c(O)c2ccccc2oc1=O	11%	i	-67*	-15%	0%	3%
COCCNC(=O)Cn1cc(C(=O)c2ccccc2)c2ccccc21	.	.	15	.	.	.
COc1ccc(CCNCc2cccc(Br)c2)cc1	.	.	-1	.	.	.

From PubChem
